This is an account of results in PubChem BioAssay (NCATS).

Records with an inconclusive call do not appear. Unmarked numbers belong to inactive results. Calls follow the shape of the dose curve; as a rule, active = well fitted inhibition curve with a large enough effect; inconclusive = small, poorly fitted or top-dose-only effect; inactive = flat fitted curve, though single readings scatter.
% is scaled to controls: 0 for no effect and ±100 for the full control effect.

Chain of Calcium and integrin-binding protein 1 (Homo sapiens) (Q99828 whole entry, looked up): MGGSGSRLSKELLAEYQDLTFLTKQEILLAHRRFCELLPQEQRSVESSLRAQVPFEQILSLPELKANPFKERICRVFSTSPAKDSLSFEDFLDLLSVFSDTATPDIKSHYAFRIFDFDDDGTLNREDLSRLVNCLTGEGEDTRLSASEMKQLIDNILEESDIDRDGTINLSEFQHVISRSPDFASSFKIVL

The target in the test is Calcium and integrin-binding protein 1 (Homo sapiens) (UniProt Q99828). Put plainly: Primary qHTS for Identification of Calcium Integrin Binding Protein 1 (CIB1) Competitor (AID 1508620).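 Also: GST tagged CIB1 binding a fluorescein labelled alphaIIb integrin peptide tracer; top concentration of the series differs between compounds.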 The note with it: CIB1-GST / FITC-alphaIIb peptide fluorescence polarization; series mostly up to 114 µM; activity change, negative = inhibition: at the top concentration. The procedure, abridged:
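Fluorescence polarization competition: CIB1-GST (1 uM final) preincubated with compound 15 min at room temperature, then FITC-labeled alphaIIb peptide (100 nM final) added for another 15 min. Polarization read at Ex 480/Em 540.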
With `Cc1cc(=O)oc2c(C=O)c(O)ccc12`, the “activity change, negative = inhibition” value is -13.1%.
Regarding `COc1cc(C(=O)NC2CCN(C)CC2)ccc1Nc1ncc2c(n1)N(C1CCCC1)CC(F)(F)C(=O)N2C`, the “activity change, negative = inhibition” value was -5.09%.
For `C=C1C(O)C(O)C2(CC3C(C)=CCC4C(C)(CO)CCCC34C)OC2C1O` (stereo not given) the value was 1.4% [at 57.7 µM].
For `C=C(C(=O)O)C1CC2=C(C)CCCC2(C)C[C@@H]1O` (stereo not given in full) the value was 3.22%.
As for `CSc1ccc(C(=O)N[C@@H]2CCCC[C@@H]2NC(=O)CNC(=O)c2cc(C(F)(F)F)ccc2NC(=O)NC(C)C)cc1`, the figure is 3.84%; as for `CC(C)(O[C@@H]1O[C@H](CO)[C@@H](O)[C@H](O)[C@H]1O)C(OC(=O)/C=C\c1ccc(O)cc1)C(=O)OCc1ccc(O[C@@H]2O[C@H](CO)[C@@H](O)[C@H](O)[C@H]2O)cc1` (stereo not given in full), 2.26% [at 30.2 µM].
Turning to `CC(=O)N[C@@H](CCCCN)C(=O)N(C)[C@@H](CC(C)C)C(=O)N[C@H](C(=O)N(C)[C@@H](Cc1ccccc1)C(=O)N[C@H](Cc1ccccc1)C(N)=O)C(C)C`, the activity change, negative = inhibition was 1.59% [at 12.4 µM].
As for `CCN(CC)c1ccc2c(O)c(C=Nc3ccc(CC(=O)O)c(-c4c5c(nc6ccccc46)CCC(C(=O)NN)C5)c3)c(=O)oc2c1` (stereo not given), the figure is 37.3%; as for `CC(=O)C1=CCC2C3CCC4CC(O[C@@H]5O[C@H](CO)[C@@H](O[C@@H]6O[C@@H](C)[C@H](O)[C@@H](O)[C@H]6O)[C@H](O)[C@H]5O[C@@H]5O[C@H](CO)[C@@H](O)[C@H](O)[C@H]5O)CCC4(C)C3CCC12C` (stereo not given in full), 3.17% [at 30.2 µM].
For `Cc1csc(NC(=O)c2ccc(COc3cccc(Cl)c3)o2)n1` the value was -0.402%.
For `C=C1C(O)CC2C(C(=O)O)=COC(O[C@@H]3O[C@H](COC(=O)/C=C/c4ccc(O)cc4)[C@@H](O)[C@H](O)[C@H]3O)C12` (stereo not given in full) the value was 4.72% [at 57.7 µM]; for `C[C@@H]1N[C@H]2N(C1=O)c1ccccc1[C@@]2(O)C[C@@H]1C(=O)N[C@@H](C)c2nc3ccccc3c(=O)n21`, 5.41% [at 57.7 µM]; for `COc1cccc(Nc2ncnn3ccc(CN4CC[C@@H](N)[C@H](O)C4)c23)c1`, 4.35%.
On to `COc1ccc([C@H]2CNC(=O)C2)cc1OC1CCCC1`, for which the “activity change, negative = inhibition” value was -2.44%.
In the case of `O=C1N=C(N2CCOCC2)CN1c1ccc(Cl)cc1`, the “activity change, negative = inhibition” value was 2.63%.
As for `CC(C)c1ccc(CO)cc1O[C@@H]1O[C@H](CO)[C@@H](O)[C@H](O)[C@H]1O`, the figure is 1.52% [at 57.7 µM]; as for `Cn1nnc(-c2ccc(-c3ccc(N4C[C@H](CO)OC4=O)cc3F)cn2)n1`, 0.1%; as for `CN(C)C/C=C/C(=O)Nc1cc2c(Nc3ccc(F)c(Cl)c3)ncnc2cc1OC1CCOC1` (stereo not given), -5.46%.
Regarding `C[C@@H]1O[C@@H](O[C@H]2[C@@H]3C=CO[C@@H](O[C@@H]4O[C@H](CO)[C@@H](O)[C@H](O)[C@H]4O)[C@@H]3[C@@]3(CO)O[C@@H]23)[C@H](OC(=O)/C=C/c2ccc(O)c(O)c2)[C@H](O)[C@H]1O`, the “activity change, negative = inhibition” value is 2.74% [at 30.2 µM].
With `NCc1ccc(Nc2ncc(F)c(Nc3ccccc3)n2)cc1`, the “activity change, negative = inhibition” value was -4.3%.
For `C=C1C(=O)O[C@H](CCC)[C@H]1C(=O)O` the value was 3.45%.
As for `COC(=O)N[C@H](C(=O)N1[C@@H]2CC[C@@H](C2)[C@H]1c1nc2ccc(-c3ccc4c(c3)C(F)(F)c3cc(-c5cnc([C@@H]6CCC7(CC7)N6C(=O)[C@@H](NC(=O)OC)C(C)C)[nH]5)ccc3-4)cc2[nH]1)C(C)C`, the figure is 1.14% [at 57.7 µM]; as for `CC1CCC2(C(=O)O)CCC3(C)C(=CCC4C5(C)CCC(O)C(C)(CO)C5CCC43C)C2C1(C)O` (stereo not given), 0.459% [at 57.7 µM]; as for `CCOc1cc(N2CCC(O)CC2)ccc1Nc1ncc2c(n1)N(C1CCCC1)CCC(=O)N2C`, -0.402%.
As for `COC(=O)CC(C)(O)CC(=O)OCc1ccc(O[C@@H]2O[C@H](CO)[C@@H](O)[C@H](O)[C@H]2O)cc1` (stereo not given in full), the figure is 3.35% [at 57.7 µM]; as for `O=C(c1ccccc1)c1ccc2nc(NC(=O)c3csc(C4CCN(c5ncnc6ccsc56)CC4)n3)[nH]c2c1`, 4.9%; as for `CC(C)=CCC[C@](C)(O[C@@H]1O[C@H](CO[C@@H]2O[C@H](CO)[C@@H](O)[C@H](O)[C@H]2O)[C@@H](O)[C@H](O)[C@H]1O)C1CC[C@]2(C)[C@@H]1[C@H](O)CC1[C@@]3(C)CC[C@H](O[C@@H]4O[C@H](CO)[C@@H](O)[C@H](O)[C@H]4O[C@@H]4O[C@H](CO)[C@@H](O)[C@H](O)[C@H]4O)C(C)(C)[C@@H]3CC[C@]12C` (stereo not given in full), -0.481% [at 30.2 µM].
Turning to `COC(=O)CCC(=O)OC[C@]1(C)CCC[C@@]2(C)C3CC[C@]4(C)C=CC3(CCC12)C4` (stereo not given in full), the “activity change, negative = inhibition” value was 5.12% [at 57.7 µM].
Turning to `CC(=O)OC12COC1CC(O)C1(C)C(=O)C(O)C3=C(C)C(OC(=O)C(O)C(NC(=O)OC(C)(C)C)c4ccccc4)CC(O)(C(OC(=O)c4ccccc4)C21)C3(C)C` (stereo not given), the “activity change, negative = inhibition” value is -10.5%.
On to `C[C@@H]1O[C@@H](O[C@H]2[C@H](O[C@H]3CC[C@@]4(C)C(CC[C@]5(C)C4C=C[C@]46OC[C@@]7(CCC(C)(C)C[C@H]74)[C@@H](O)C[C@]65C)[C@]3(C)CO)O[C@H](CO)[C@@H](O)[C@@H]2O[C@@H]2O[C@H](CO)[C@@H](O[C@@H]3O[C@@H](C)[C@H](O)[C@@H](O)[C@H]3O)[C@H](O)[C@H]2O)[C@H](O)[C@H](O)[C@H]1O` (stereo not given in full), for which the “activity change, negative = inhibition” value is 0.823% [at 30.2 µM].
With `CC1(C)CC(NC(=O)C(=O)Nc2ccc(Br)cc2)CC(C)(C)N1`, the “activity change, negative = inhibition” value was 0.539%.
For `COc1c2c(cc3c1-c1c(cc4c(c1OC)OCO4)CC(C)C(C)C3)OCO2` (stereo not given) the value was 1.3% [at 57.7 µM]; for `CC(=O)OC1C(=O)C2(C)C(O)CC3OCC3(OC(C)=O)C2C(OC(=O)c2ccccc2)C2(O)CC(OC(=O)C(O)C(NC(=O)c3ccccc3)c3ccccc3)C(C)=C1C2(C)C` (stereo not given), -0.745%.
As for `COC(=O)c1c(C)cc(OC(=O)c2c(C)cc(OC)cc2OC)cc1O[C@@H]1O[C@H](CO)[C@@H](O)[C@H](O)[C@H]1O`, the figure is -9.73% [at 57.7 µM].
As for `COc1ccc([C@@]2(O)c3c(ccc(CC=C(C)C)c3O)NC(=O)[C@@H]2OC)cc1`, the figure is 0.567% [at 57.7 µM]; as for `COc1ccc(-c2nc(-c3ccc(-c4cccc(Cl)c4)o3)[nH]c2-c2ccc(OC)cc2)cc1`, 0.901%; as for `C[C@@]12C[C@]3(O)O[C@H](O1)[C@]1(COC(=O)c4ccccc4)[C@H]3C[C@@]12O[C@@H]1O[C@H](CO)[C@@H](O)[C@H](O)[C@H]1O`, 0.0893% [at 57.7 µM].
For `COc1cc(N)c(Cl)cc1C(=O)NC[C@@H]1CCN2CCC[C@@H]12`, the “activity change, negative = inhibition” value was -4.51%.
As for `CC(C)=CCC[C@](C)(O[C@@H]1O[C@H](CO)[C@@H](O)[C@H](O)[C@H]1O)[C@H]1CC[C@]2(C)[C@@H]1[C@H](O)CC1[C@@]3(C)CC[C@H](O)C(C)(C)C3[C@@H](O[C@@H]3O[C@H](CO)[C@@H](O)[C@H](O)[C@H]3O)C[C@]12C` (stereo not given in full), the figure is -1.33% [at 30.2 µM].
As for `CCC(O)(C(=O)OCc1ccccc1NC(=O)CCC(=O)O)C(C)O` (stereo not given), the figure is -1.78% [at 57.7 µM].
